Experimental data published in PubChem BioAssay AID1376 (SRMLSC, 2008).
“And” between values parts separate entries of the source, which are not always exact repeats. Equal values may be shown once. The campaign covered roughly 220,000 compounds. About 530 (0.24%) were called active. Rule as the data show it: active = inhibition above about 13%; inconclusive = no clear call, values can overlap the other calls; inactive = below that. What follows is part of a selection rich in actives, with near analogues and random picks from the rest. Potency and affinity values are given separately. Some structures have more than one record in an assay (separate samples or runs), and their calls can disagree.

These compounds were tested against Bifunctional protein GlmU (Mycobacterium tuberculosis (strain ATCC 25618 / H37Rv)) (UniProt P9WMN3) (assay: inhibition of mycobacterial GlmU enzyme – biochemical, glucosamine-1-phosphate acetyltransferase (AID 1376;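 also: 0% = complete reaction with vehicle and 100% = reaction without substrate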)). Settings: M. tuberculosis GlmU acetyltransferase enzyme assay; stronger effect = higher value;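 tested at 30 µM in the primary screen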.
Chain of Bifunctional protein GlmU (Mycobacterium tuberculosis (strain ATCC 25618 / H37Rv)) (P9WMN3 whole entry, looked up): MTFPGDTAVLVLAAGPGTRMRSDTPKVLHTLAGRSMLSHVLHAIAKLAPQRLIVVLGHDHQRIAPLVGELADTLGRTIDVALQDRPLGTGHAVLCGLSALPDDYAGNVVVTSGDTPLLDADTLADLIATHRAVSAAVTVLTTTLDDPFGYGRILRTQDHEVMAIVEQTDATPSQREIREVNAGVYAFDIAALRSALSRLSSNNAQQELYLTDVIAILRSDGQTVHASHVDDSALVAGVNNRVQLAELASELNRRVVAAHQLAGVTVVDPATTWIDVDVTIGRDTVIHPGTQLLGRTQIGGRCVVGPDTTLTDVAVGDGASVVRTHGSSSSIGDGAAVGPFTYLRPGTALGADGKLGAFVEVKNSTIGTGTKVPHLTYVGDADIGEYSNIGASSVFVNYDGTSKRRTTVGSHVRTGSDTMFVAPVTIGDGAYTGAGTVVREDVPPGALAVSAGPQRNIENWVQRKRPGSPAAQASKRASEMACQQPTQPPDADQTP

SMILES | inhibition
COC(=O)CCN(C(=O)c1ccc([N+](=O)[O-])cc1)c1ccccn1 | 13.6% (active)
CCC1(C)Cc2c(C#N)c(N)n(-c3ccccc3)c(=S)c2CO1 (stereo not given) | 6.07% (inactive)
Cc1ccc(OCC(=O)N/N=C\c2ccc(C)o2)c(C)c1 | 1.64% (inactive)
CCC(=O)NC1=C(Cl)C(=O)C(NC(=O)CC)=C(Cl)C1=O | 15.5% (active)
CC1Oc2cc3c(-c4c(O)cc(O)c5c(O)c6c(cc45)OC(C)C(C)C6=O)c(O)cc(O)c3c(O)c2C(=O)C1C (stereo not given) | 16.3% (active) and 8.27% (inactive)
COc1ccc(CS(=O)/C(Cl)=C(/Cl)C(=O)Nc2ccc(OC)nc2)cc1 (stereo not given) | 14.6% (active)
Oc1ccc(Cl)cc1/C=N/c1nccs1 | 5.12% (inactive)
COc1cc(/C=N/NC(=O)c2cccnc2)ccc1OS(=O)(=O)c1cc(C)ccc1C | -3.66% (inactive)
O=[N+]([O-])c1cccnc1N1CCOCC1 | 1.56% (inactive)
O=C(O)C1Cc2ccccc2CN1C(=O)COc1ccc(Br)cc1 (stereo not given) | 12.6% (inactive)
CCOC(=O)C1=C2N(C)c3ccccc3N2CCC1=O | 0.79% (inactive)
COc1ccc(/C=N/c2c(-c3ccc(OC)cc3)nc3n2CCS3)cc1 | -0.71% (inactive)
COc1ccccc1/C=N/NC(=O)C(=O)NCc1cccnc1 | 3.16% (inactive)
O=C(Nc1cccc(N2CCCC2)c1)c1cccs1 | -6.15% (inactive)
O=C(O)c1ccc(Oc2c(C(F)(F)F)oc3cc(O)ccc3c2=O)cc1 | -3.31% (inactive)
Cc1sc2nc(C3CC3)nc(SCC(=O)N3CC(=O)Nc4ccccc43)c2c1C | 2.43% (inactive)
NS(=O)(=O)c1ccc(NC(=O)CSc2nnc(COc3ccccc3Cl)n2C2CC2)cc1 | 13.3% (active)
CC(c1ccccc1)N1CC(C(=O)N2CCN(c3ccccc3)CC2)CC1=O (stereo not given) | -1.56% (inactive)
Cc1[nH]c(=O)[nH]c(=O)c1/C=N/NC(=O)[C@@H](NC(=O)OC(C)(C)C)C(C)C | -0.37% (inactive)
Cc1cc(C(=O)CSc2n[nH]c(N)n2)c(C)n1-c1ccccc1 | 1.04% (inactive)

SMILES | inhibition
O=C1CN=C(c2ccc(F)cc2)c2oc3ccccc3c2N1 | 0.53% (inactive)
NS(=O)(=O)c1cc(C(=O)OCC(=O)NC2CC2)ccc1Cl | 0.47% (inactive)
COc1ccc2[nH]c3c(N4CCc5ccccc5C4)ncnc3c2c1 | 0.43% (inactive)
O=C1N=c2ccccc2=C1c1sc(=S)n(NC(=O)c2cccc(O)c2)c1O | -0.24% (inactive)
O=C(N/N=C\c1ccccn1)C1c2ccccc2Oc2ccccc21 | -4.47% (inactive)
O=C(c1ccc(O)cc1)c1ccc(C(=O)c2ccc(O)cc2)cc1 | -1.69% (inactive)
COC(=O)c1ccc(S(=O)(=O)N2CCC(O)CC2)n1C | -2.92% (inactive)
Clc1ccc(Cn2cnc3ccccc32)cc1 | -0.58% (inactive)
CCN(CC)S(=O)(=O)c1ccc(N2CCOCC2)c(NC(=O)Cc2ccccc2)c1 | -0.9% (inactive)
Nc1nc(=S)c2ncn(C3CCCC3)c2[nH]1 | 7.24% (inactive)
O=c1cc(O)c2ccc(O)cc2o1 | 4.26% (inactive)
CC(=O)c1cccc(NC(=O)C2CCCC2)c1 | 1.98% (inactive)
O=c1/c(=C\c2ccc(O)cc2)sc2nc(-c3ccccc3)c(-c3ccccc3)n12 | -5.24% (inactive)
O=C(NNC(=S)NC(=O)c1cccnc1)c1ccc(F)cc1 | 13.5% (active)
O=C(NNC(=S)NC(=O)c1cccnc1)c1ccc(Cl)cc1 | -3.46% (inactive)
Nc1nc(=S)c2ncn(C3OC(CO)C(O)C3O)c2[nH]1 (stereo not given) | 20.9% (active)
Cc1cc(N=NC(=O)c2ccccc2)ccc1O | 1.4% (inactive)
Cc1ccc(-c2nc(C)sc2CC(=O)Nc2nnc(C)s2)cc1 | -1.22% (inactive)
C/C(=N\OCc1ccccc1C#N)c1cc2ccccc2o1 | -1.63% (inactive)
S=C1NC2(CCS1)Oc1ccccc1C1CC(c3ccccc3)=NN12 (stereo not given) | -6.7% (inactive)

SMILES | inhibition
O=C(O)C1Nc2c(O)cccc2C2C=CCC12 (stereo not given) | 33.7% (active)
Cc1ccc(C2C3=C(Nc4[nH]n(-c5ccccc5)c(=O)c42)c2ccccc2C3=O)cc1 (stereo not given) | 8.68% (inactive)
Cc1cccc(S(=O)(=O)Nc2cccc3c2C(=O)c2ccccc2-3)c1 | 2.87% (inactive)
CC1CC(=O)c2c(cc3c(-c4c(O)cc(O)c5c(O)c6c(cc45)OC(C)CC6=O)c(O)cc(O)c3c2O)O1 (stereo not given) | 18.9% (inactive)
N#Cc1ccc2ccn(CC(=O)NC3CCCCCC3)c2c1 | 6.23% (inactive)
O=C(Nc1cccc2ccccc12)C1CCN(C(=O)Cc2ccccc2)CC1 | 0.74% (inactive)
CCCCCCCCCCCC1=C(O)C(=O)C=C(O)C1=O | 1.77% (inactive)
COC(=O)c1nnn(-c2nc(N3CCOCC3)nc(N3CCOCC3)n2)c1C | 0.09% (inactive)
CC1=CC(=Nc2c(C)n(C)n(-c3ccccc3)c2=O)C=C(C)C1=O | -6.33% (inactive)
Nc1ccc(C(=O)O)cc1[N+](=O)[O-] | -10.2% (inactive)
Cn1c(=O)[nH]c(=O)c2c1nc(SCCO)n2CC(O)COc1ccccc1 (stereo not given) | 0.72% (inactive)
CCn1cc(/C=C2/SC(=S)NC2=O)c(C)n1 | 13.2% (active)
Cc1cc(N2CCC(C(=O)NC3CC3)CC2)nc(-c2ccccc2)n1 | 1.37% (inactive)
NNC(=O)c1cc2sccc2s1 | 14% (active)
C=CCn1c(=O)c2ccccc2n2c(SCC(N)=O)nnc12 | -2.87% (inactive)
Cc1ccc(C(=O)OC2OC(=O)C(Cl)=C2N2CCOCC2)cc1 (stereo not given) | 7.25% (inactive)
COc1ccc(NC(=O)CCS(=O)(=O)c2ccc3c(c2)CCCN3C(C)=O)cc1Cl | -0.45% (inactive)
Nc1ccc(Nc2ccccc2)c(Cl)c1 | 3.28% (inactive)
CN(CC(=O)NCCc1ccc(Cl)cc1)S(=O)(=O)c1ccc2c(c1)c(=O)n(C)c(=O)n2C | -0.75% (inactive)
O=[N+]([O-])c1cccc(-c2csc(CS(=O)(=O)Cc3ccco3)n2)c1 | 1.82% (inactive)
